Sampled rows, rich in hits. Any-hit rate of the full collection: about 8.8%.
HT1080 IDH1KD tx: toxicity to HT-1080 IDH1 knockdown cells (counter line); HT-1080 IDH1 knockdown viability, ATP luminescence, 48 h; Potency, µM (doses to about 46.1 µM), for inactives: at the highest dose activity, negative = toxicity, usual class: cytotoxic; hit rate 2% among 360,000; AID 686971;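 note: potency is the fitted concentration of half-maximal effect; 0% = DMSO wells and -100% = cell-free medium wells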
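Cytotoxicity counter-line: IDH1KD HT-1080, 48 h, CellTiter-Glo. Curves classed by r2, magnitude and activity.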
HT1080NT lethal: kills 2HG-producing HT-1080-NT fibrosarcoma cells. Potency, µM (titrated, usually from 46.1 µM), for inactives: top-dose activity, negative = less viability, hits mostly cytotoxic. HT-1080-NT fibrosarcoma viability, CellTiter-Glo ATP luminescence, 48 h. hit rate 1.6% among 360,000;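 note: NT is the 2HG producing partner of a matched IDH1 knockdown line; potency is the fitted concentration of half-maximal effect; 0% = DMSO-treated cells and -100% = media-only wells without cells; nearly all actives have a fitted effect of over 55% in size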
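Toxicity toward the 2HG-producing NT line was scored as %Activity, normalised to DMSO and no-cell wells, from CellTiter-Glo luminescence after 48 hours' treatment.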
KB-V1 MDR tox: KB-V1 MDR subline cytotoxicity | Potency, µM (highest dose often 46.1 µM), most hits filed as cytotoxic | hit rate 3.4% among 400,000 | AID 1347076 | KB-V1 MDR cells viability, CellTiter-Glo, 72 h; note: potency is the fitted concentration of half-maximal effect; nearly all actives have a fitted effect of over 60% in size
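Compound-treated KB-V1 multidrug-resistant cells, 72 h, 37 degrees C; viability by CellTiter-Glo. Fitted qHTS curves give the values.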
IL-1B inflam inh: inhibitors of inflammasome signaling (IL-1 beta secretion) | THP-1 LPS/ATP IL-1B secretion, AlphaLISA, 16 h; hits give low values | activity change, % at 57.5 µM | hit rate 4.7% among 360,000; in the data active = activity change below about -50%; inconclusive = mostly about -30% to -49%
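Secreted IL-1B measured by AlphaLISA bead assay after 16 h compound exposure of THP-1 cells; compounds (final up to 57.5 uM) added 1 h before LPS (250 ng/mL) and ATP (1.25 mM) stimulation; lower signal means less secretion.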
KB-3-1 cytotox: kills parental KB-3-1 adenocarcinoma cells | Potency, µM (titrated, usually from 46.1 µM), usual class: cytotoxic | hit rate 1.4% among 400,000 | KB-3-1 viability, CellTiter-Glo ATP luminescence, 72 h; note: potency is the fitted concentration of half-maximal effect; nearly all actives have a fitted effect of over 60% in size
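Luminescent ATP read-out (CellTiter-Glo) measures survival of drug-naive KB-3-1 cells after 72 h compound exposure at 37 °C. Titration series was screened from lowest to highest concentration, with DMSO vehicle plates as background controls.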
Active calls of the source: *; [ ] = another dose, or the depositor's remark. Unless noted, calls come from the whole dose curve; as a rule, active = well fitted curve in the direction sought with a large enough effect; inconclusive = small, poorly fitted or top-dose-only effect, or another doubt; inactive = no such curve, though single readings can be large; an effect the other way counts as inactive or inconclusive. Unless noted, % is set by controls: 0 for no effect and ±100 for the full control effect.

Results for CCC(=O)Nc1cccc(-c2nnc(-c3ccccc3)o2)c1 ?
HT1080 IDH1KD tx: -9%; HT1080NT lethal: -3%; KB-V1 MDR tox: inactive; IL-1B inflam inh: inconclusive; KB-3-1 cytotox: inactive

How did OCc1ccccc1SSc1ccccc1CO do in these assays?
HT1080 IDH1KD tx: inconclusive; HT1080NT lethal: inconclusive; KB-V1 MDR tox: inconclusive; IL-1B inflam inh: -99*; KB-3-1 cytotox: inconclusive

What do the screens show for `CC(C)Cc1ccc(S(=O)(=O)N2CCC(c3ccncc3)CC2)cc1`?
KB-V1 MDR tox: inactive; KB-3-1 cytotox: inconclusive

Results for CC(Nc1cccc2ccccc12)C(=O)N/N=C/c1ccccn1 (stereo not drawn) ?
HT1080 IDH1KD tx: 7.1µM*; HT1080NT lethal: 14µM*; KB-V1 MDR tox: inconclusive; IL-1B inflam inh: 49; KB-3-1 cytotox: inactive

Results for Cc1cccc(C)c1OCC(O)CN1CCc2ccccc2C1 (stereo not drawn) ?
HT1080 IDH1KD tx: inconclusive; HT1080NT lethal: inconclusive; KB-V1 MDR tox: inactive; IL-1B inflam inh: 12; KB-3-1 cytotox: inactive

What do the screens show for `O=C1NCCCCC1NS(=O)(=O)c1cccc(C(F)(F)F)c1` (stereo not drawn)?
HT1080 IDH1KD tx: 0%; HT1080NT lethal: -1%; KB-V1 MDR tox: inactive; IL-1B inflam inh: 0; KB-3-1 cytotox: inactive

What do the screens show for `CCOC(=O)c1c(C)nc2sc3c(=O)n(-c4ccc(OC)cc4)cnc3c2c1-c1ccc(OC)cc1`?
HT1080 IDH1KD tx: -4%; HT1080NT lethal: 7%; KB-V1 MDR tox: inactive; IL-1B inflam inh: 33; KB-3-1 cytotox: inactive

What do the screens show for `COc1ccc2oc(=O)c(-c3csc(Nc4cccc(O)c4)n3)cc2c1`?
HT1080 IDH1KD tx: inconclusive; HT1080NT lethal: inconclusive; KB-V1 MDR tox: inconclusive; IL-1B inflam inh: -79*; KB-3-1 cytotox: inactive

What do the screens show for `O=C(CCNC(=O)c1ccco1)Nc1ccc(OC(F)F)c(Cl)c1`?
HT1080 IDH1KD tx: -9%; HT1080NT lethal: -1%; KB-V1 MDR tox: inactive; IL-1B inflam inh: -18; KB-3-1 cytotox: inactive

How did COc1cc(/C=N/NC(=O)C(=O)/C=C2\NC(C)(C)Cc3ccccc32)ccc1O do in these assays?
HT1080 IDH1KD tx: inconclusive; HT1080NT lethal: inconclusive; KB-V1 MDR tox: inactive; IL-1B inflam inh: -53*; KB-3-1 cytotox: inactive

What do the screens show for `CCCCNC(=O)N(O)C1N(/N=C/c2ccco2)C(=S)SC1(C)C` (stereo not drawn)?
HT1080 IDH1KD tx: 8%; HT1080NT lethal: 4%; KB-V1 MDR tox: inconclusive; IL-1B inflam inh: 19; KB-3-1 cytotox: inactive

How did CC(=O)NC(CC(=O)OCC(=O)N1CCc2ccccc21)c1ccccc1 (stereo not drawn) do in these assays?
HT1080 IDH1KD tx: 0%; HT1080NT lethal: 1%; KB-V1 MDR tox: inactive; IL-1B inflam inh: 5; KB-3-1 cytotox: inactive

Results for Nc1ccc(Nc2nc(-c3cc4ccccc4oc3=O)cs2)cc1 ?
HT1080 IDH1KD tx: -1%; HT1080NT lethal: -8%; KB-V1 MDR tox: inconclusive; IL-1B inflam inh: -90*; KB-3-1 cytotox: inactive

What do the screens show for `CCCNC(=O)Cc1c(C)oc2ccccc12`?
HT1080 IDH1KD tx: 14%; HT1080NT lethal: 15%; KB-V1 MDR tox: inactive; IL-1B inflam inh: -19; KB-3-1 cytotox: inactive

How did Cc1cc2nc(-c3cccnc3SCC(=O)NCc3ccco3)[nH]c2cc1C do in these assays?
HT1080 IDH1KD tx: 10µM*; HT1080NT lethal: 10µM*; KB-V1 MDR tox: inactive; IL-1B inflam inh: 12; KB-3-1 cytotox: inactive

Results for COC(=O)n1c(=O)oc2cc(S(=O)(=O)N3CCCCC3)ccc21 ?
HT1080 IDH1KD tx: 2%; HT1080NT lethal: 2%; KB-V1 MDR tox: inconclusive; IL-1B inflam inh: 4; KB-3-1 cytotox: inactive

What do the screens show for `COc1ccc2nc3c(cc2c1)c(NC(=O)c1cccs1)nn3CC(C)C`?
HT1080 IDH1KD tx: 13µM*; HT1080NT lethal: inconclusive; KB-V1 MDR tox: inconclusive; IL-1B inflam inh: -51*; KB-3-1 cytotox: inconclusive

Results for CCOc1ccc(NC(=O)CN2CCSc3ccc(S(=O)(=O)N4CCCC4)cc32)cc1 ?
KB-V1 MDR tox: 10µM*; KB-3-1 cytotox: inconclusive

What do the screens show for `CCN(CC)C(=O)C1CCN(S(=O)(=O)c2ccc3oc4ccccc4c3c2)CC1`?
HT1080 IDH1KD tx: -4%; HT1080NT lethal: -7%; KB-V1 MDR tox: 12µM*; IL-1B inflam inh: inconclusive; KB-3-1 cytotox: inactive

How did Cc1cccc(NC(=O)Cn2nnc(C(=O)NCc3cccs3)c2N)c1C do in these assays?
HT1080 IDH1KD tx: -14%; HT1080NT lethal: -18%; KB-V1 MDR tox: inactive; IL-1B inflam inh: 0; KB-3-1 cytotox: inactive

What do the screens show for `COc1cccc(/C=N/NC(=O)NC23CC4CC(CC(C4)C2)C3)c1O`?
HT1080 IDH1KD tx: 18µM*; HT1080NT lethal: inconclusive; KB-V1 MDR tox: inconclusive; IL-1B inflam inh: -12; KB-3-1 cytotox: inconclusive

Results for Cc1nc(S(=O)(=O)Cc2ccc(Cl)cc2)nc2c1CCC2 ?
HT1080 IDH1KD tx: 5%; HT1080NT lethal: 13%; KB-V1 MDR tox: inactive; IL-1B inflam inh: -10; KB-3-1 cytotox: inactive

What do the screens show for `CCN1C(=O)C(=O)N(CC(=O)c2cc(C)n(C3CC3)c2C)C1=O`?
HT1080 IDH1KD tx: 2%; HT1080NT lethal: -2%; KB-V1 MDR tox: inactive; IL-1B inflam inh: -13; KB-3-1 cytotox: inactive

What do the screens show for `COc1ccc(NC(=O)N(C)C[C@H]2OCc3cn(nn3)CCCC(=O)N([C@@H](C)CO)C[C@@H]2C)cc1`?
HT1080 IDH1KD tx: 10%; HT1080NT lethal: 8%; KB-V1 MDR tox: inactive; IL-1B inflam inh: 17; KB-3-1 cytotox: inactive

How did O=C(Nc1ccc2c(c1)OCO2)c1csc([C@H]2C[C@H](O)[C@@H](CO)O2)n1 do in these assays?
HT1080 IDH1KD tx: -2%; HT1080NT lethal: 22%; KB-V1 MDR tox: inconclusive; IL-1B inflam inh: -9; KB-3-1 cytotox: inactive

What do the screens show for `CCCC(=O)N1CCN(c2nnc(-c3ccccc3)c3ccccc23)CC1`?
HT1080 IDH1KD tx: 0%; HT1080NT lethal: -1%; KB-V1 MDR tox: inactive; IL-1B inflam inh: -51*; KB-3-1 cytotox: inactive

How did CSCCC(C(=O)Nc1c(C)cccc1C)n1c(-c2ccc(-c3ccccc3)cc2)nc2ccccc21 (stereo not drawn) do in these assays?
HT1080 IDH1KD tx: 6%; HT1080NT lethal: 9%; KB-V1 MDR tox: inactive; IL-1B inflam inh: -9; KB-3-1 cytotox: inactive

Results for O=C(Nc1ccc(S(=O)(=O)N2C[C@@H]3C[C@@H](C2)c2cccc(=O)n2C3)cc1)c1ccc(F)cc1 ?
HT1080 IDH1KD tx: 0%; HT1080NT lethal: 13%; KB-V1 MDR tox: inactive; IL-1B inflam inh: -7; KB-3-1 cytotox: inactive
